From PubChem BioAssay (Tox21)
Records with an inconclusive call do not appear. A number with no mark means an inactive call. Active and inactive are the calls of the source. The call rests on the fitted dose curve; in most records, active means well fitted inhibition curve with a large enough effect in the repeat runs; inconclusive means weak or mixed curves; inactive means no such curve, though single readings can be large or run the other way.
On the % scale 0 is the no-effect control and ±100 the full control effect; potency means the concentration at half of the fitted maximal effect.

Assay: qHTS assay to identify small molecule antagonists of the thyroid receptor (TR) signaling pathway (AID 743065); further: nearly all actives have a fitted effect of over 55% in size
Details: GH3.TRE-Luc, T3-stimulated luciferase inhibition, 23.5 h; series mostly up to 70.3 µM; activity, negative = inhibition: at the top concentration
From the text: U.S. Tox21 Program National Center for Advancing Translational Sciences [NCATS] NIH Chemical Genomics Center [NCGC] U.S. Environmental Protection Agency [EPA] National Institutes of Environmental Health Sciences [NIEHS] National Toxicology Program [NTP] U.S. Food and Drug Administration [FDA] Tox21 Assay Overview: Thyroid receptor (TR), a nuclear hormone receptor, plays an important role in development, proliferation, differentiation, metabolism, brain function, and cardiovascular system. […] To profile the Tox21 10K compound library in TR signaling, a cell-based GH3-TRE-Luc assay (GH3.TRE-Luc cell line, developed by the laboratory of Dr. Albertinka J. Murk, Wageningen University) was used to measure the inhibition of TR. GH3 (rat pituitary tumor) cells stably expressing a TR activity sensor consisting of two TR response elements and a luciferase reporter gene.
Tox21 Assay Protocol Summary: GH3.TRE-Luc cells were dispensed at 1500 cells/4 uL/well into 1536-well white solid bottom plates using a Multidrop Combi dispenser (Thermo Fisher Scientific Inc., Waltham, MA). After the assay plates were incubated at 37 C for 4 hours, 23 nL of library compound or DMSO controls was transferred to the assay plates by a pintool station (Kalypsys, San Diego, CA), followed by addition of 1 ul of T3 (1 nM, final concentration in the wells) to stimulate TR transactivation. The assay plates were incubated at 37 C for 23.5 h, and then 1 uL of CellTiter-Fluor reagent (Promega, Madision, WI) of measuring cytotoxicity was added to each well using a Bioraptr Flying Reagent Dispenser (FRD) workstation (Beckman Coulter, Indianapolis, IN, USA). The plates were incubated at 37 C and 5% CO2 for additional 30 min, and fluorescence intensity was measured by a ViewLux plate reader (PerkinElmer, Shelton, CT). For measuring luciferase reporter gene activity, 4 uL of ONE-Glo Luciferase Assay reagent (Promega) was added to each well using a Bioraptr FRD (Beckman Coulter), followed by 30 min incubation at room temperature. The luminescence intensity of plates was recorded by a ViewLux plate reader (PerkinElmer, Shelton, CT).
For CCC(C)n1c(=O)[nH]c(C)c(Br)c1=O (stereo not given), the “activity, negative = inhibition” value was 0.135%.
For O=C(CCN1CC1)OCC(CO)(COC(=O)CCN1CC1)COC(=O)CCN1CC1, the “activity, negative = inhibition” value was 4.2%.
With COC(C)(C)C the “activity, negative = inhibition” value was -8.46%.
For CC(=O)Nc1cc([As](=O)(O)O)ccc1O, the “activity, negative = inhibition” value was 0.922%.
For Cc1ncc(CNC(=O)N(CCCl)N=O)c(N)n1, the “activity, negative = inhibition” value was 6.31%.
For CCN(CC)c1nc(C)cc(OP(=S)(OC)OC)n1, the Potency was 61.1 µM (active).
In the case of Cc1coc2c1CCC(C)C2 (stereo not given), the “activity, negative = inhibition” value is reported as -12.1% [at 95 µM].
With CC1=C(C(=O)Nc2ccccc2)S(=O)(=O)CCO1 the Potency was 27.3 µM (active).
In the case of CCCCC(=O)Cl, the “activity, negative = inhibition” value is reported as 40.1% [at 95 µM].
In the case of c1cc[c]([Hg][c]2ccccc2)cc1, the Potency is reported as 3.06 µM (active).
For Nc1cc2c3c(c1)C(c1ccccc1)=N[C@@H](NC(=O)c1cccnc1)C(=O)N3CC2, the “activity, negative = inhibition” value was -1.42%.
With CCOC(=O)/C=C(C)/C=C/C[C@@H](C)CCCC(C)C the “activity, negative = inhibition” value was 7.88%.
With O=[N+]([O-])c1cccc2c([N+](=O)[O-])cccc12 the “activity, negative = inhibition” value was -8.71% [at 95 µM].
In the case of CC(C)(C)C(=O)C(Oc1ccc(Cl)cc1)n1cncn1 (stereo not given), the “activity, negative = inhibition” value is reported as 4.5%.
With Nc1cnn(-c2ccccc2)c(=O)c1Cl the “activity, negative = inhibition” value was 2.53%.
In the case of O=[N+]([O-])c1ccc2c3c(cccc13)CC2, the “activity, negative = inhibition” value is reported as 0.505%.
With CNC(=O)N(C)c1nc2ccccc2s1 the “activity, negative = inhibition” value was -10.8%.
For C=C(C)[C@@H]1CC=C(C=O)CC1, the “activity, negative = inhibition” value was 9.11%.
For COC(=O)C(c1ccccc1)C1CCCCN1 (stereo not given), the Potency was “inactive”.
For CCOP(=S)(Oc1cnc(C(C)(C)C)nc1)OC(C)C (stereo not given), the Potency was 61.1 µM (active).
With CC1=NNC(=O)N(/N=C/c2cccnc2)C1 the “activity, negative = inhibition” value was 4.15%.
With Nc1n[nH]c(N)n1 the “activity, negative = inhibition” value was -2.96% [at 95 µM].
With CN1CCN(C(=O)O[C@H]2c3nccnc3C(=O)N2c2ccc(Cl)cn2)CC1 the “activity, negative = inhibition” value was -0.313%.
With Cc1cc(C)c(C(=O)P(=O)(C(=O)c2c(C)cc(C)cc2C)c2ccccc2)c(C)c1 the “activity, negative = inhibition” value was -0.931%.
For CCOC(=O)CP(=O)(OCC)OCC, the “activity, negative = inhibition” value was 3.8%.
In the case of N#CCBr, the “activity, negative = inhibition” value is reported as -12.7% [at 95 µM].
With COc1cc(OC)nc(NC(=O)NS(=O)(=O)c2ncccc2C(=O)N(C)C)n1 the “activity, negative = inhibition” value was 6.03%.
For O=S(=O)(O)C(F)(F)C(F)(F)C(F)(F)C(F)(F)C(F)(F)C(F)(F)F, the “activity, negative = inhibition” value was -11.1%.
In the case of O=[N+]([O-])c1cccc2cccnc12, the “activity, negative = inhibition” value is reported as -0.407% [at 95 µM].
In the case of CCS(=O)(=O)C(C)(C)S(=O)(=O)CC, the “activity, negative = inhibition” value is reported as 9.8%.
For O=C(Cc1ccccc1)OCc1ccccc1, the “activity, negative = inhibition” value was -4.69% [at 95 µM].
For ClC(Cl)Br, the “activity, negative = inhibition” value was 21.9% [at 95 µM].
In the case of c1cc2c(c(N3CCNCC3)c1)OCCO2, the “activity, negative = inhibition” value is reported as 6.27%.
With CCCCOP(=O)(O)OCCCC the “activity, negative = inhibition” value was 6.04%.
In the case of COP(=S)(OC)Oc1c(Cl)cc(C)cc1Cl, the “activity, negative = inhibition” value is reported as -1.49%.
In the case of C#C[C@]1(O)C=C[C@H]2[C@@H]3CCC4=CC(=O)CC[C@@H]4[C@H]3CC[C@@]21CC, the Potency is reported as 11.9 µM (active).
For COP(=S)(OC)Oc1ccc(S(N)(=O)=O)cc1, the “activity, negative = inhibition” value was 0.0165%.
For CC(COc1ccc(Oc2ccccc2)cc1)Oc1ccccn1 (stereo not given), the “activity, negative = inhibition” value was -0.384%.
In the case of N#Cc1c(Cl)cccc1Cl, the “activity, negative = inhibition” value is reported as -0.139%.
With COc1cc(OC)nc(Oc2cccc(Oc3nc(OC)cc(OC)n3)c2C(=O)O)n1 the “activity, negative = inhibition” value was 0.0243%.
